Measurements from PubChem BioAssay.
The source made the active and inactive calls.

How the values were obtained:
[1] = E. coli DRC41 culture turbidity changes, primary screen, E. coli filamentation inducer project, strain DRC41, OD650, 48 h (AID 1152);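 also: E. coli MC1000 strain DRC41 lacking acrAB efflux pump and sulA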; conditions: E. coli DRC41 (acrAB sulA), higher = more signal, called active from +8 up or from −8 down
[2] = small-molecule binders of probe aLefty1, primary screen, biochemical, small-molecule microarray, 635/667 nm fluorescence (AID 1153); conditions: higher = more signal;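 also: score merges spot fluorescence with signal-to-noise ratio from the scanned slide images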
[3] = PSAC antagonists in infected red cells, primary screen, cell-based, P. falciparum Indochina, OD700, 1 h (AID 1154); conditions: P. falciparum Indochina infected RBC osmotic lysis, higher = more signal, called active from +8 up or from −8 down
[4] = PSAC antagonists in infected red cells, primary screen, cell-based, P. falciparum Indochina, OD700, 2 h (AID 1155);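 also: lysis reports solute entry through the parasite surface anion channel PSAC; channel blockers reduce lysis of infected cells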; conditions: P. falciparum Indochina infected erythrocytes, osmotic lysis OD700; higher = more signal, called active from +8 up or from −8 down
[5] = osmotic lysis modulators in infected erythrocytes, primary screen, PSAC antagonist project, cell-based, P. falciparum Indochina, OD700, 3 h (AID 1156); conditions: higher = more signal, called active from +8 up or from −8 down
[6] = PSAC antagonists in infected red cells, primary screen, cell-based, P. falciparum Indochina, OD700, 18 h (AID 1157); conditions: P. falciparum Indochina infected erythrocytes, osmotic lysis OD700, 18 h; higher = more signal, called active from +8 up or from −8 down
[7] = modulators of S6 phosphorylation in cells, primary screen, cell-based, A549, cytoblot, luminescence, serum-stimulated (AID 1158); conditions: A549 phospho-S6 cytoblot, 5 h, higher = more signal;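 also: serum-stimulated A549 lung adenocarcinoma cells; signal is phosphorylated S6 detected by cytoblot immunostaining with HRP secondary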
[8] = target: NADPH oxidase 2 (Homo sapiens) (UniProt P04839); assay: NOX2-dependent H2O2 signal modulators, primary screen, NOX inhibitor project, cell-based, HEK293-NOX2, PMA-stimulated, Amplex Red fluorescence (AID 1159); conditions: 45 min, higher = more signal, called active from +8 up or from −8 down; also: test concentration not given here
[9] = target: NADPH oxidase 4 (Homo sapiens) (UniProt Q9NPH5); assay: NOX4-dependent H2O2 signal modulators, primary screen, NOX inhibitor project, cell-based, HEK293-NOX4, tetracycline-induced, Amplex Red fluorescence (AID 1160); conditions: 45 min, higher = more signal, called active from +8 up or from −8 down
[10] = target: NADPH oxidase 5 (Homo sapiens) (UniProt Q96PH1); assay: NOX5-dependent H2O2 signal modulators, primary screen, NOX inhibitor project, cell-based, HEK293-NOX5, Amplex Red fluorescence (AID 1161); conditions: HEK293-NOX5, ionomycin, 45 min, higher = more signal
Sequence of NADPH oxidase 5 (Homo sapiens) (Q96PH1 whole entry, looked up): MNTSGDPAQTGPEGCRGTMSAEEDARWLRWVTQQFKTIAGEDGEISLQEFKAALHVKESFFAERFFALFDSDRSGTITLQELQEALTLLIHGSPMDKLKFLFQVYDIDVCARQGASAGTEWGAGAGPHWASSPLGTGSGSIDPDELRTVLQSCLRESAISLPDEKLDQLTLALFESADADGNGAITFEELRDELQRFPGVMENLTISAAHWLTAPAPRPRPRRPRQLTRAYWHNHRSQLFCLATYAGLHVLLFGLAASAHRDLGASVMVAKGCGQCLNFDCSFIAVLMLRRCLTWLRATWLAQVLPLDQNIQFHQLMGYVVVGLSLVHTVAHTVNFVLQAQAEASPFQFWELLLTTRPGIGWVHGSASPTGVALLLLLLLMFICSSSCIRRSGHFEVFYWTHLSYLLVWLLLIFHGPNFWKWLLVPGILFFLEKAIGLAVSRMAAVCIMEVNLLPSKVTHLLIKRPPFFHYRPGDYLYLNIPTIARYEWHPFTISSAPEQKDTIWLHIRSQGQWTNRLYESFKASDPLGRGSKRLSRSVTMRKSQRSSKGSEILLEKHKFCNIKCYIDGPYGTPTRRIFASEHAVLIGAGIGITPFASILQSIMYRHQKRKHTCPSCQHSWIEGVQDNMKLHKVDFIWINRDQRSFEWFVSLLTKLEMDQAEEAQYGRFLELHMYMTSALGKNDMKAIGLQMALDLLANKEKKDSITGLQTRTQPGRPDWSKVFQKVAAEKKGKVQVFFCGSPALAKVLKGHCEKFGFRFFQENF

Sequence of NADPH oxidase 2 (Homo sapiens) (P04839 whole entry, looked up): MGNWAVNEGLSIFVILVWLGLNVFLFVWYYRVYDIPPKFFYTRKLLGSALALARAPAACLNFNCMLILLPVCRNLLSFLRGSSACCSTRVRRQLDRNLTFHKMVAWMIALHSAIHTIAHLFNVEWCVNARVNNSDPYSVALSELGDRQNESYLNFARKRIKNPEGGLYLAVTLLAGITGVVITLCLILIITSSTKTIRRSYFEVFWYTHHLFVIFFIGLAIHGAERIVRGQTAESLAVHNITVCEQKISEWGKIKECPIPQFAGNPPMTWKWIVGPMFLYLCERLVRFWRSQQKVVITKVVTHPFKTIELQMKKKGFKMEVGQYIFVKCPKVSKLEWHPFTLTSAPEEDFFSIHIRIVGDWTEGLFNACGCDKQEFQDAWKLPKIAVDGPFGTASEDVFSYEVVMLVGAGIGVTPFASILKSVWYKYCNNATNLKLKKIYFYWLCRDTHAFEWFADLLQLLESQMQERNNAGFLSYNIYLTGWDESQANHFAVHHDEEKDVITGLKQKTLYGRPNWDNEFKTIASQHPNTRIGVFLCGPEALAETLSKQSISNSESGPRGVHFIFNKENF
Sequence of NADPH oxidase 4 (Homo sapiens) (Q9NPH5 whole entry, looked up): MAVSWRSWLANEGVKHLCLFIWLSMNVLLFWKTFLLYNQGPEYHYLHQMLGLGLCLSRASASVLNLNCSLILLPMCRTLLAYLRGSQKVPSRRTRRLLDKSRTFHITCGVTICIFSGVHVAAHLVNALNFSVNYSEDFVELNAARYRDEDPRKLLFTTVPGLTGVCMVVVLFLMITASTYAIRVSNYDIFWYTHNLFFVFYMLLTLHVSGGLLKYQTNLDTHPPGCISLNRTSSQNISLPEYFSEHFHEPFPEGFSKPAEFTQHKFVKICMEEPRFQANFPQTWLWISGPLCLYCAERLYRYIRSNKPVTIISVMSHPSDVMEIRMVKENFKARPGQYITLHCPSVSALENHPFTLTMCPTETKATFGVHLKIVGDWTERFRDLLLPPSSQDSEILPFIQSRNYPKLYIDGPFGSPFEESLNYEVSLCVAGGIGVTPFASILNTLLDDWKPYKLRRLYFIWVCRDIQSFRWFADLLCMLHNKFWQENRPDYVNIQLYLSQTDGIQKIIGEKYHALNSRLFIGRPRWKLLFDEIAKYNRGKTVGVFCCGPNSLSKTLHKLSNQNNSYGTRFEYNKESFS

Structure (SMILES) | z-score [1] | composite z-score [2] | z-score [3] | z-score [4] | z-score [5] | z-score [6] | z-score [7] | z-score [8] | z-score [9] | z-score [10]
NCCCCCNC(=O)[C@H]1C[C@H]2C(=O)N3CCC[C@H]3C(=O)N2[C@H]1c1ccc(O)cc1 | -0.607 (inactive) | 1.17 | 0.888 (inactive) | 0.0655 (inactive) | -1.9 (inactive) | 0.0061 (inactive) | -0.604 | 0.0724 (inactive) | 0.719 (inactive) | -0.182
CCCCCCc1nc(-c2ccc(-c3ccc(Cl)c(Cl)c3)o2)cc2c1[Si](C(C)C)(C(C)C)O[C@H]2c1ccccc1 | 0.321 (inactive) | -0.598 | 0.439 (inactive) | 0.0435 (inactive) | 1.47 (inactive) | 0.333 (inactive) | 0.205 | -1.24 (inactive) | -1.44 (inactive) | -1.49
COCCCNC(=O)[C@@]1(Cc2ccccc2)N=C(c2ccc(OCCCO)cc2)O[C@H]1c1ccccc1CN=[N+]=[N-] | 0.576 (inactive) | 0.272 | 14.3 (active) | 1.83 (inactive) | 1.75 (inactive) | 0.94 (inactive) | -0.443 | -4.56 (inactive) | -0.271 (inactive) | -0.67
CCOc1ccc(N2C(=O)CSC2c2cccc([N+](=O)[O-])c2)cc1 (stereo not given) | 0.379 (inactive) | 0.166 | 0.289 (inactive) | 0.285 (inactive) | 0.85 (inactive) | 0.0093 (inactive) | -0.287 | -0.957 (inactive) | -0.214 (inactive) | 0.887
O=C1O[C@H](c2ccccc2)[C@H](c2ccccc2)N2[C@H]1[C@@H](C(=O)NC[C@H](O)c1ccccc1)[C@]1(C(=O)Nc3ccc(C#CC4=CCCCC4)cc31)[C@H]2c1ccccc1OCCO | -0.161 (inactive) | 0.199 | 1.84 (inactive) | 2.06 (inactive) | -0.932 (inactive) | 2.06 (inactive) | 0.233 | 1.42 (inactive) | 1.04 (inactive) | 1.83
CN1CCC(CCCO)=CC1c1cccs1 (stereo not given) | -0.193 (inactive) | -0.103 | 1.77 (inactive) | 0.144 (inactive) | -0.311 (inactive) | 0.0874 (inactive) | 0.362 | 0.151 (inactive) | 0.249 (inactive) | -0.115
C=CC[C@@]1(C(=O)N2CCCCC2)N=C(c2ccc(OCCCO)cc2)O[C@@H]1c1ccccc1N=[N+]=[N-] | 0.432 (inactive) | 0.407 | 31.2 (active) | 27.2 (active) | 1.27 (inactive) | 6.5 (inactive) | 0.995 | -1.67 (inactive) | 0.378 (inactive) | -1.88
O=C1C2C=CC(C(O)c3ccc(F)cc3)N(Nc3ccc([N+](=O)[O-])cc3)C2C(=O)N1c1ccccc1 (stereo not given) | -1.01 (inactive) | 0.129 | 19.7 (active) | 3.8 (inactive) | 0.721 (inactive) | 1.22 (inactive) | -0.454 | -0.95 (inactive) | -2.96 (inactive) | -1.91
COCCOC(=O)N1C(=O)[C@@]2(c3cc(C#CC4(O)CCCCCC4)ccc31)[C@H](C(=O)Nc1nc3ccccc3s1)[C@H]1C(=O)O[C@H](c3ccccc3)[C@H](c3ccccc3)N1[C@@H]2c1ccccc1OCCO | 0.736 (inactive) | 0.282 | 2.48 (inactive) | 1.81 (inactive) | 0.895 (inactive) | 0.948 (inactive) | 0.476 | 1.85 (inactive) | 0.572 (inactive) | 0.908
CCOC(=O)[C@H]1C/C=C/C[C@H](C(=O)OCC)C(=O)O[C@H]2[C@@H](OC)O[C@H](CO)[C@@H](OC(=O)c3ccc(Br)cc3)[C@@H]2OC1=O | -0.365 (inactive) | -0.0349 | 2.35 (inactive) | 1.54 (inactive) | -0.128 (inactive) | 0.877 (inactive) | 0.0379 | -1.81 (inactive) | -0.145 (inactive) | -1.24
CC1CC/C=C\[C@H]2OC34C=CCN(Cc5ccccc5)C(=O)[C@H]3N(C(C)CO)C(=O)[C@@H]4C2C(=O)O1 (stereo not given in full) | 0.537 (inactive) | -0.0984 | 0.16 (inactive) | 0.365 (inactive) | 1.8 (inactive) | 0.425 (inactive) | -0.0395 | 0.799 (inactive) | -0.657 (inactive) | 1.27
[N-]=[N+]=NCc1ccccc1[C@H]1OC(c2ccc(OCCCO)cc2)=N[C@@]1(Cc1ccccc1)C(=O)N1CCCCC1 | 0.796 (inactive) | 0.0331 | 28.4 (active) | 23.2 (active) | 1.75 (inactive) | 1.77 (inactive) | 1.3 | -3.54 (inactive) | -0.919 (inactive) | -1.28
Cc1ccc(S[C@]2(C(=O)O)CC(=O)N(Cc3ccccc3C(F)(F)F)[C@@H]2c2ccc(CO)cc2I)cc1 | -1.17 (inactive) | 0.737 | 6.52 (inactive) | 0.427 (inactive) | 0.591 (inactive) | 0.402 (inactive) | 0.0721 | 1.63 (inactive) | -1.72 (inactive) | 1.12
COc1ccccc1CN1C(=O)c2ccccc2[C@@]2(Cc3ccccc3N(CCCN(C)C)C2=O)[C@@H]1c1ccc(CO)cc1 | 2 (inactive) | -0.152 | 0.599 (inactive) | -0.678 (inactive) | -0.795 (inactive) | -1.1 (inactive) | 2.55 | -0.841 (inactive) | -1.61 (inactive) | 1.51
CC[C@@H]1C=C(C(=O)O)[C@H](c2ccc(C)cc2)N1S(=O)(=O)c1ccc(C)cc1 | -0.557 (inactive) | 0.0582 | 1.08 (inactive) | 0.661 (inactive) | -0.245 (inactive) | 0.856 (inactive) | -0.362 | 0.587 (inactive) | -0.57 (inactive) | -1.24
C=C[C@H](C)[C@@H](OC(=O)Nc1ccc(SC)cc1)c1ccc(O)c2ccccc12 | -0.751 (inactive) | 0.0942 | 27.7 (active) | 9.84 (active) | 2.51 (inactive) | 1.31 (inactive) | 1.23 | -5.52 (inactive) | -1.45 (inactive) | 0.894
COCCOC(=O)N1C(=O)[C@@]2(c3cc(C#CC4(O)CCCCCC4)ccc31)[C@H](C(=O)Nc1nc3ccccc3s1)[C@H]1C(=O)O[C@H](c3ccccc3)[C@H](c3ccccc3)N1[C@@H]2c1ccc(OCCO)cc1 | 0.197 (inactive) | 0.411 | 2.97 (inactive) | 2.39 (inactive) | 1.73 (inactive) | 2.27 (inactive) | 0.481 | 0.566 (inactive) | -0.595 (inactive) | 0.0214
COc1ccc([Si](C)(C)[C@@H]2[C@@H](CCn3cc(CCO)nn3)O[C@]3(C(=O)N(Cc4cccc(N5C(=O)c6cccc7cccc5c67)c4)c4ccccc43)[C@H]2C)cc1 | 0.259 (inactive) | -0.0011 | 4.42 (inactive) | 1.6 (inactive) | 1.22 (inactive) | -0.682 (inactive) | 1.16 | 1.58 (inactive) | 1.76 (inactive) | 1.3
CC(=CC1CCCCC1)[C@@H](NC(=O)c1cccnc1)c1ccc(-c2ccccc2)cc1 | -2.67 (inactive) | 0.188 | 1.85 (inactive) | 0.943 (inactive) | -0.0465 (inactive) | 0.348 (inactive) | -0.849 | -1.27 (inactive) | -2.55 (inactive) | -0.0302
[N-]=[N+]=Nc1ccccc1[C@H]1OC(c2ccc(OCCCO)cc2)=N[C@@]1(Cc1ccccc1)C(=O)N1CCOCC1 | -0.388 (inactive) | 0.342 | 30.8 (active) | 30.6 (active) | 2.96 (inactive) | 9.58 (active) | -0.0055 | -1.29 (inactive) | 1.27 (inactive) | 1.13
COc1ccc([C@H]2C[C@H]3C(Br)=C[C@@]2(CO)C(=O)[C@]32CO2)cc1 | -0.532 (inactive) | -0.144 | -0.0473 (inactive) | 0.316 (inactive) | -0.231 (inactive) | -0.039 (inactive) | -0.578 | 0.24 (inactive) | 0.624 (inactive) | -0.268
COc1ccc([Si](C)(C)[C@@H]2[C@@H](CCO)O[C@]3(C(=O)N(Cc4cccc(N5CCOC5=O)c4)c4ccccc43)[C@H]2C)cc1 | -0.196 (inactive) | 0.0357 | 31.3 (active) | 29.8 (active) | -0.28 (inactive) | 3.29 (inactive) | 0.715 | -0.327 (inactive) | 2.15 (inactive) | 1.98
N#Cc1ccc(C(O)C2C=CC3C(=O)N(c4ccccc4)C(=O)C3N2Nc2ccccc2F)cc1 (stereo not given) | 0.55 (inactive) | 0.149 | 3.98 (inactive) | -0.245 (inactive) | -0.246 (inactive) | -0.616 (inactive) | 0.179 | -1.82 (inactive) | -3.54 (inactive) | -2.02
C=CCN(Cc1ccccc1)C(=O)C(c1cccs1)N(C(=O)/C=C\C(=O)O)c1ccc(CCOCCO)cc1 (stereo not given) | 1.61 (inactive) | -0.0538 | 1.51 (inactive) | -0.707 (inactive) | 0.189 (inactive) | -1.04 (inactive) | 1.77 | -0.108 (inactive) | -0.821 (inactive) | -0.58
COC(=O)[C@@]1(Cc2ccc(OC)cc2)[C@H]2c3cc(C(=O)N4CCCC4)n(Cc4nc5ccccc5[nH]4)c3C[C@H]2CN1C(=O)c1ccccc1 | -0.945 (inactive) | 0.388 | 6.92 (inactive) | 1.2 (inactive) | 2.04 (inactive) | 1.03 (inactive) | -0.0242 | -0.034 (inactive) | -0.0265 (inactive) | -3.27
CCCCN1CC=CC23O[C@@H]4C=CCOC(=O)[C@@H]4[C@H]2C(=O)N(CCCCCCO)[C@@H]3C1=O (stereo not given in full) | -0.413 (inactive) | -0.195 | 2.08 (inactive) | 0.393 (inactive) | 1.09 (inactive) | 0.405 (inactive) | 0.133 | 1.09 (inactive) | -0.282 (inactive) | 1.63
COCCCNC(=O)[C@@]1(Cc2ccccc2CN=[N+]=[N-])N=C(c2ccc(OCCCO)cc2)O[C@H]1c1ccccc1CN=[N+]=[N-] | 1.16 (inactive) | 0.123 | 31.4 (active) | 48.5 (active) | 2.97 (inactive) | 26.4 (active) | 2.88 | -3.05 (inactive) | -0.796 (inactive) | -1.91
